Out of some 340,000 compounds screened, about 1,000 (0.29%) were called active. These entries were drawn from the full list. Entries with a potency or affinity are not part of this list. A number with no mark means an inactive call. Rule as the data show it: inconclusive = inhibition above about 27% without an active follow-up result; inactive = below that.
Assay: NS1A inhibition, H1N1 influenza, cell based functional assay (AID 504329)
Conditions: percent inhibition, at 12.5 µM, hits give high values

SMILES	inhibition [%]
O=C(COC(=O)C1(c2ccccc2)CC1)NNC(=O)c1ccccc1F	-15.8
CC1(C)CC(=O)C(N=Nc2ccc(-c3ccccc3)cc2)=C(O)C1	10.2
CC1(C)CC(=O)C(N=Nc2c(Cl)cc(Cl)cc2Cl)=C(O)C1	9.91
Cc1c(N=Nc2c(O)n(C)c(=O)n(C)c2=O)c(=O)n(-c2ccccc2)n1C	3.65
Cc1c(N=Nc2ccc(O)cc2)c(=O)n(-c2ccccc2)n1C	-3.89
Cc1cc(NC(=O)CC(C)C)c(=O)n(Cc2c(F)cccc2Cl)c1	-1.36
Cc1ccc(S(=O)(=O)N2CCN(C(=O)CC3CCCC3)CC2)cc1	2.13
Cc1cc(C)c2nc(SCC(=O)NNC(=O)c3ccco3)c(C)cc2c1	-0.91
Cc1ccc(S(=O)(=O)N2CCCCC2)cc1C(=O)N1CCCCCC1	-15.6
CCOC(=O)C1CCN(C2CCN(C(=O)c3oc4c(F)cccc4c3C)CC2)CC1	-2
Cc1ccc(S(=O)(=O)N(CCC(=O)NCc2ccccc2F)c2ccccc2)cc1	-14.3
CC(=O)c1ccc(NC(=O)Nc2ccc(Br)cc2C)cc1	1.12
C=C(C)COc1ccc(-c2[nH]ncc2Oc2ccccc2OC)c(O)c1	-3.04
O=[N+]([O-])c1ccccc1/C=N\N1CCN(c2ccccc2)CC1	17
O=[N+]([O-])c1ccccc1/C=C/C=N/N1CCCCC1	4.44
CCNc1c(C(=O)O)ccc2c1C(=O)c1ccccc1C2=O	10.3
O=C(O)c1ccc2c(c1Nc1ccccc1)C(=O)c1ccccc1C2=O	16.9
O=C1c2ccccc2-c2c1cccc2C(=O)N1CCCCC1	-10.6
CCN(CCN(C)C)C(=O)c1ccc2c(c1NCCO)C(=O)c1ccccc1C2=O	12.9
O=C1c2ccccc2-c2c1cccc2C(=O)N1CCCCCC1	-0.29
O=C1c2ccccc2C(=O)c2c1ccc(C(=O)N1CCCCC1)c2NCCO	21.2
CC1CCCN(C(=O)CN2C(=O)c3ccccc3C2=O)C1 (stereo unspecified)	-0.8
CC1CC(C)CN(C(=O)c2cccc3c2-c2ccccc2C3=O)C1 (stereo unspecified)	-15
CCOC(=O)c1sc(C)c2c(=O)n(CCCN3CCOCC3)cnc12	-0.01

SMILES	inhibition [%]
Cc1cc(C(=O)NCc2cccnc2)n(-c2ccccc2)n1	24.2
CC(C)(C)OC(=O)N[C@H](C(=O)OC(C)(C)C)c1ccc(C(F)(F)F)cc1	8.11
COC(=O)CNC(=O)Cn1c(=O)n(Cc2ccc(F)cc2)c(=O)c2sccc21	0.76
COc1ccc(CCC(=O)NCCS(=O)(=O)N2CCN(c3ccc(OC)cc3)CC2)cc1	1.44
COC(=O)c1sc2ncccc2c1OCc1cccc(Cl)c1	1.6
Cc1cc(C)cc(OCC(=O)Nc2nonc2NC(=O)COc2cc(C)cc(C)c2)c1	-4.28
Nn1c(SC/C=C/c2ccccc2)nnc1-c1ccncc1	-1.07
Nn1c(SC/C=C/c2ccccc2)nnc1-c1cccnc1	-6.35
CN(c1ncc(C(F)(F)F)cc1Cl)N1C(=O)c2cccc(N)c2C1=O	-4.28
COc1ccccc1N1CCN(C(=O)c2sc3ncn(CC(=O)N4CCC(C)CC4)c(=O)c3c2C)CC1	6.39
CN(Cc1nc(CC2CC2)no1)CC12CC3CC(CC(C3)C1)C2	-6.9
O=C(c1ccc(O)cc1)c1ccc(C(=O)c2ccc(O)cc2)cc1	-19.1
O=C(c1ccc(O)cc1)c1ccc(Cl)cc1	-10.1
CCOCCCNC(=O)C1c2ccccc2C(=O)N2CCc3ccccc3C12 (stereo unspecified)	24.7
COc1ccc(Nc2cccc3ccccc23)cc1	-1.24
COc1ccc(Nc2cccccc2=O)cc1	-2.41
Nc1ccccc1Nc1ccccc1	18.3
CC(C)Nc1ccccc1	-4.73
Cc1ccc(Nc2ccccc2)cc1	9.38
Cc1ccc(Nc2cccccc2=O)cc1	-5.45
COc1ccccc1Nc1ccc(N)cc1	10.9
CC(=O)Nc1ccc(Nc2ccccc2)cc1	-4.36
CC(CN1CCN(C)CC1)OC(=O)c1cccc(F)c1 (stereo unspecified)	-2.72
COc1cc(OC)c(CN2CCC(Cc3ccccc3)CC2)cc1Br	-20.9

SMILES	inhibition [%]
COc1ccc(NC(=O)CSc2nc3[nH]ncc3c(=O)[nH]2)cc1OC	-0.08
COc1cccc(CNc2nc3nc(C)c(Cl)c(C)n3n2)c1	0.89
CCc1nnc(NC(=O)COC(=O)c2cc(OC)cc(OC)c2)s1	1.22
CCc1ccc(NC(=O)C2CCN(c3ncnc4c3nc3n4CCCCC3)CC2)cc1	-5.69
CCOc1ccc2oc(C(=O)N(Cc3nnc(-c4ccccc4Cl)o3)C3CC3)c(C)c2c1	-5.39
CC(C)c1ccc(CNC(=O)CSCC(=O)Nc2ccc3ccccc3c2)cc1	1.48
CCc1nn(CC(=O)NC2CCN(Cc3ccccc3)CC2)c(=O)c2cc3cc(F)ccc3n12	0.23
Cc1cc(C)c(NC(=O)CS(=O)CC(=O)Nc2ccc(-n3cnnn3)c(C)c2)c(C)c1 (stereo unspecified)	-3.45
C/C(=C/c1ccccc1)C(=O)N1CCN(c2ccc(F)cc2)CC1	-28.5
c1ccc(Nc2ccc(Nc3ccccc3)cc2)cc1	26.8
c1ccc(Nc2ccccc2)cc1	-1.53
CC(C)c1nc(SCC(=O)N2CCCCCC2)c2c(=O)n(C)c(=O)n(C)c2n1	-2.22
COc1ccccc1C(CCNCc1ccccc1)c1ccc(OC(C)C)cc1 (stereo unspecified)	11.1
COc1ccc(C(CCNCc2ccc(OC(C)C)cc2)c2ccccc2OC)cc1 (stereo unspecified)	3.25
COc1ccc(CNCCC(c2ccc(OC(C)C)cc2)C(C)C)cc1OC (stereo unspecified)	5.92
COc1ccc(CNCCC(c2ccc(OC(C)C)cc2)c2ccccc2OC)cc1 (stereo unspecified)	13.4
COc1ccc(CNCCC(c2ccc(OC)cc2)c2ccccc2OC)cc1 (stereo unspecified)	-0.73
COc1ccc(C(CCNCc2ccc(N(C)C)cc2)c2ccccc2)cc1 (stereo unspecified)	25.2
O=C(CCc1c[nH]c2ccccc12)NCc1cccc(Cl)c1	15.9
Cc1cc(=O)oc2cc(OCC(=O)Nc3c(C)n(C)n(-c4ccccc4)c3=O)c(Cl)cc12	-7.09
Cc1cc(=O)oc2cc(OCC(=O)N(C)C3CCS(=O)(=O)C3)c(Cl)cc12 (stereo unspecified)	-3.85
CN(C)/C=C1/C(=O)NC(=O)N(CCNc2ncc(C(F)(F)F)cc2Cl)C1=O	-1.37
CN(C)C(=O)CCc1ccc2c3c([nH]c2c1)[C@]1(C)[C@@H](C(=O)N2CCCCC2)C[C@H](CC(=O)NCCN2CCOCC2)C(=O)N1CC3	8.89
S=C(NCc1cccs1)NCC1CCCO1 (stereo unspecified)	-5.35

SMILES	inhibition [%]
Cc1ccc(S(=O)(=O)N(C)CCCC(=O)Nc2cccc3ccccc23)cc1	2.47
Cc1ccc(S(=O)(=O)N(C)CCCC(=O)Nc2ccc(C)cc2C)cc1	-2.08
Cc1ccccc1N=Nc1ccc(O)c2ncccc12	11.8
Oc1ccc(N=Nc2ccccc2C(F)(F)F)c2cccnc12	18.7
Cc1ccc(N=Nc2ccc(O)c3ncccc23)cc1C	-4.94
Cc1ccc(N=Nc2ccc(O)c3ncccc23)cc1	-1.47
CCOc1ccc(NC(=O)CN(C)C(=O)CSCc2c(C)noc2C)cc1OCC	-3.36
COc1ccc(CC(=O)NNC2=Nc3cccc4cccc2c34)cc1OC	-25.3
O=C1c2ccccc2C(=O)N1CCc1nc2ccccc2c(=O)n1Cc1ccco1	-1.09
O=C(Cc1ccc(N(CCCl)CCCl)cc1)NC(Cc1ccc(Cl)cc1)C(=O)O (stereo unspecified)	-4.27
CC(C(=O)NCC1(c2ccccc2)CCOCC1)N1CCOCC1 (stereo unspecified)	-3.8
C=CCN1C=CC(=CC=C(C#N)C#N)C=C1	4.22
CCCCCCN1C=C/C(=C\C=C(C#N)C#N)c2ccccc21	18.4
CCN(CC)C(=O)c1nn(Cc2ccccc2)c(=O)c2ccccc12	-5.91
Cc1ccc(-n2c(C)cc(C(=S)N3CCOCC3)c2C)cc1C	12.2
Cc1cc(C(=S)N2CCOCC2)c(C)n1-c1ccc(F)cc1	1.72
O=C(NC1(c2ccccc2)CC1)C1CCC(=O)N(Cc2ccc(Cl)cc2)C1 (stereo unspecified)	8.58
CC1C/C(=N\Nc2ccc(S(N)(=O)=O)cc2[N+](=O)[O-])CC(C)(C)C1 (stereo unspecified)	8.9
CC1CCC/C(=N/Nc2ccc([N+](=O)[O-])cc2[N+](=O)[O-])C1 (stereo unspecified)	10.6
O=[N+]([O-])c1ccc(N/N=C2\CC3CC=CC23)cc1 (stereo unspecified)	-1.23
O=[N+]([O-])c1ccccc1N/N=C1\CC2CC=CC12 (stereo unspecified)	21.6
O=C(CN1CCN(S(=O)(=O)c2ccc(Br)cc2)CC1)N/N=C/c1cc([N+](=O)[O-])ccc1Cl	-0.7
O=C(Oc1cccc(F)c1)c1ccc2c(=O)n3c(nc2c1)CCC3	3.05
N#CCO/N=C/C(=O)Nc1ccc(F)cc1F	-11.8
